Bioassay records: PubChem BioAssay, National Center for Advancing Translational Sciences (NCATS)
This is a sample that favours compounds with a hit; in the whole collection about 11% have one here.
ALDH1A1 block – blocks purified human ALDH1A1 activity. Purified ALDH1A1, NADH fluorescence, propionaldehyde substrate. Potency, µM (highest dose often 75.3 µM), hits mostly inhibitors. hit rate 7.3% among 220,000. AID 1030; active means well fitted inhibition curve with a large enough effect, not every such curve was filed as active; inconclusive means small, poorly fitted or top-dose-only effect, or another doubt; inactive means no such curve, though single readings can be large or run the other way
HTT ATP protect – cytoprotection in Huntington HTT-Q103 PC12 cell model; PC12 HTT-Q103 induced, cytoprotection, ATP luminescence, 40 h; Potency, µM (series often up to 56.4 µM), hits mostly activators; hit rate 0.14% among 230,000; AID 1471; further: nearly all actives have a fitted effect of over 45% in size
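ATP quantification (ATPlite) reports survival of PC12 cells in which tebufenozide, 100 nM final, switches on Htt exon 1 with 103 glutamines linked to GFP; compounds are titrated.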
CBFb RUNX1 block – CBF-beta/RUNX1 interaction disruption; AlphaScreen CBFb-His/RUNX1-biotin binding, biochemical; Potency, µM (titrated, usually from 59.8 µM), actives largely listed as inhibitors; 230,000 tested, under 10 active
Target sequence (Q01196 whole entry, looked up): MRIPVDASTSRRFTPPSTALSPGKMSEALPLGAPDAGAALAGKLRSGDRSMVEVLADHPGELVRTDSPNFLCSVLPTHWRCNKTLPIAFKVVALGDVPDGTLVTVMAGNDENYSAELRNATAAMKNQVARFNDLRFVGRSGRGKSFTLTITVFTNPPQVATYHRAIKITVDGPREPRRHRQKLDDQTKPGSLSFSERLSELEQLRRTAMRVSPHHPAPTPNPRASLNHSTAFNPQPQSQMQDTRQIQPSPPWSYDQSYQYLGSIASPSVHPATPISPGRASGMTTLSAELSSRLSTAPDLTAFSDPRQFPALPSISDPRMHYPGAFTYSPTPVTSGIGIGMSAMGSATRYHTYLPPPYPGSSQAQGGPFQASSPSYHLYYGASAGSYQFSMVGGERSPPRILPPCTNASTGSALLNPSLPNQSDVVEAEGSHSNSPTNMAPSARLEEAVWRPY
Target sequence (Q13951 whole entry, looked up): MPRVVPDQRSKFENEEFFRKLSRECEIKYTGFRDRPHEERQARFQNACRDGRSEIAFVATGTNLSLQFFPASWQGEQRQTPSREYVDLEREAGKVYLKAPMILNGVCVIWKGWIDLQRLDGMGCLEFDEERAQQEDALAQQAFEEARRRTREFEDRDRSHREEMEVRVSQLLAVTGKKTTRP
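Read-out: AlphaScreen. Format: His-CBF-beta with biotinylated RUNX1 (30 nM each) preincubated 20 min, compound 15 min, Ni-chelate plus streptavidin beads 90 min; room temperature throughout.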
PNC assembly inh – inhibitors of perinucleolar compartment assembly. PC3M PTB-GFP, PNC prevalence imaging, 16 h; active compounds read low. activity change (PNC), negative = inhibition, % at 10 µM. hit rate 3.1% among 140,000. AID 2417;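 active means readout at or below -70, meaning at least 70% loss of cells showing the perinucleolar compartment, a nuclear body marking cancer cells; inconclusive means readout between -30 and a set limit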
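Compounds are pinned in duplicate onto adhered PC3M cells stably expressing GFP-tagged PTB and incubated 16 h at 37 C. Cells are then fixed, nuclei stained with Hoechst, and PNC-positive cells counted.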
HTT aggregate – inhibitors of mutant huntingtin aggregate formation in PC12 cells; PC12 HttQ103-GFP aggregates, Acumen cytometry, 40 h; Potency, µM (doses to about 46.1 µM), actives largely listed as inhibitors; hit rate 1.1% among 220,000; AID 1688; further: nearly all actives have a fitted effect of over 60% in size
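Aggregates are detected as GFP objects 1–25 µm with signal 6 STDEV over background in lysates of induced PC12 cells. These carry Huntingtin exon 1 with 103 glutamines fused to GFP under an ecdysone promoter; compounds titrated.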
HPGD inh – blocks human HPGD enzyme activity; hit rate 4.3% among 150,000; purified HPGD, NADH fluorescence kinetic, PGE2 substrate; P15428; Potency, µM, usual class: inhibitors; active means well fitted inhibition curve with a large enough effect, not every such curve was filed as active; inconclusive means small, poorly fitted or top-dose-only effect, or another doubt; inactive means no such curve, though single readings can be large or run the other way
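NADH formation kinetics: reaction with 30 uM PGE2 and 1 mM NAD+ (final), 20 nM enzyme, Tris-HCl pH 8 with Tween 20, after 15 min compound preincubation at room temperature. Fluorescence change, last versus first of five reads.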
Hits are given with their value; i = inactive; ? = inconclusive; nt = not tested or not shown; ! = not confirmed by another sample; [ ] = dose if it differs, or a comment. Unless noted, the call rests on the fitted dose curve; in most records, active means well fitted curve in the direction sought with a large enough effect; inconclusive means small, poorly fitted or top-dose-only effect, or another doubt; inactive means no such curve, though single readings can be large; an effect the other way counts as inactive or inconclusive.

SMILES	ALDH1A1 block	HTT ATP protect	CBFb RUNX1 block	PNC assembly inh	HTT aggregate	HPGD inh
Cn1cc(NC(=O)CCl)cn1	18µM	i[10 µM]	i	nt	?	nt
COc1ccc2c(c1O)-c1cccc3c1[C@H](C2)N(C)CC3	nt	i[1.9 µM]	nt	nt	nt	nt
CCN(CC)CCN=Cc1c(O)n(Cc2ccccc2)c(=O)[nH]c1=O	i	i[10 µM]	i	i	i[9.22 µM]	35µM
C=C(C)C(=O)OCC1CO1 (configuration not stated)	?	i	i	nt	nt	i
C/C(=N\Nc1ccccc1)c1c(O)n(C)c(=O)n(C)c1=O	25µM	i[10 µM]	i	?	i	i
Nc1c(C(=O)Nc2ccc([As](=O)(O)O)cc2)cnc2nnnn12	i[13.5 µM]	i[10 µM]	nt	nt	nt	i
CCCCCCn1c(O)c(C=NCCN2CCOCC2)c(=O)[nH]c1=O	i	nt	i	-114	i	i
CCOC(=O)CC(NC(=O)C(Cc1ccc(N(CCCl)CCCl)cc1)NC(C)=O)C(=O)OCC (configuration not stated)	25.1µM	i[10 µM]	i	nt	i[9.22 µM]	nt
c1ccc(N2CCC3(CCNCC3)CC2)nc1	?	i	nt	nt	nt	?
O=C(NC(=O)c1c(F)cccc1F)Nc1ccc(Cl)cc1	i	nt	nt	nt	nt	i
NC(=O)CNC(=O)[C@H](Cc1ccccc1)NC(=O)[C@H](CCCN=C(N)N)NC(=O)[C@@H](N)Cc1ccc(O)cc1	i	i	i	nt	nt	nt
[Hg+][c]1ccccc1	nt	i	nt	nt	3.16µM	nt
CC(=O)OCC1=C(C(=O)[O-])N2C(=O)[C@@H](NC(=O)CCC[C@@H](N)C(=O)[O-])[C@H]2SC1.[Zn+2]	i	nt	i	nt	nt	i
C(=C\c1ccccc1)/CN1CCN(CCOC(c2ccccc2)c2ccccc2)CC1	i	i	i	nt	nt	nt
NC(Cc1ccc(N(CCCl)CCCl)cc1)C(=O)O (configuration not stated)	31.6µM	nt	i	nt	nt	i
O=C(c1ccccc1)[C@H]1[C@H](c2ccccc2[N+](=O)[O-])N1C1CCCCC1 (some centres not stated)	i[13.5 µM]	i[10 µM]	nt	nt	nt	i
CCCCCCn1c(O)c(C=NCCN2CCCCC2)c(=O)[nH]c1=O	i	i[10 µM]	i	?	i	i
Cc1nn(Cc2ccccc2)c(C)c1C(=O)OCC(=O)Nc1ccccc1SCC#N	25.1µM	i[10 µM]	i	i	i	i
COc1cc2c(cc1O)CCN[C@H]2C	nt	i	nt	nt	nt	nt
CCCCC(CC)COC(=O)c1ccc(C(=O)OCC(CC)CCCC)c(C(=O)OCC(CC)CCCC)c1 (configuration not stated)	?	i	i	nt	nt	i
NNc1ccccc1	i	i	i	nt	i	i
CC(=O)NC(Cc1ccc(N(CCCl)CCCl)cc1)C(=O)NC(C(=O)O)C(C)C (configuration not stated)	i	nt	i	nt	nt	nt
Cc1nc2ccc(Nc3nc4cc(S(=O)(=O)N5CCOCC5)ccc4o3)cc2s1	3.5µM	i	i	?	i	8.9µM
Cc1cc(/C=C2\C(=O)NC(=O)N(c3ccc(Cl)cc3)C2=O)c(C)n1-c1sc2c(c1C#N)CCCC2	0.25µM	i[10 µM]	i	i	?	10µM
Cc1cc(C)c(C(=O)CN2CCOCC2)c(C)c1	10µM	i	i	i	i	i
SMILES	ALDH1A1 block	HTT ATP protect	CBFb RUNX1 block	PNC assembly inh	HTT aggregate	HPGD inh
COc1ccc(C(C#N)N2CCOCC2)cc1 (configuration not stated)	35µM	i[10 µM]	i	i	i	i
CCCn1cc(C(=O)O)cn1	i	i	i	nt	i	nt
COc1ccc(/C=C2/Sc3ccc(C(=O)N4CCc5ccccc5C4)cc3NC2=O)cc1	i	i[10 µM]	i	i	i	15.8µM
COc1ccc(CC(=O)Nc2ccc3c(C(F)(F)F)cc(=O)oc3c2)cc1OC	7.9µM	i[10 µM]	i	i	i	i
CC(=O)OC1=CC2=CC[C@H]3[C@H]4CCC(=O)[C@@]4(C)CC(=O)[C@]3(S)[C@]2(C)CC1	4.5µM	i[10 µM]	nt	nt	nt	i
CCCCC(=O)Cl	?	i	i	nt	nt	i
OCCBr	i	i	i	nt	nt	i
CCN(CC)C(=O)C(C(=O)c1cccc([N+](=O)[O-])c1)n1cc(Cl)ccc1=O (configuration not stated)	17.8µM	i[10 µM]	i	nt	i[9.22 µM]	nt
COc1cc(CN2CCN(c3cc(C)ccc3C)CC2)ccc1O	i	i[0.074 µM]	i	i	10µM	i
Nc1nc(/C(=C/CC(=O)O)C(=O)NC2C(=O)N3C(C(=O)O)=CCSC23)cs1 (configuration not stated)	?	?	i	nt	i	i
N#CC1(O)CCCCC1	28.2µM	i	i	nt	nt	i
CN(C(=O)Cc1ccc(Cl)c(Cl)c1)[C@H](CN1CCCC1)c1cccc(N=C=S)c1	?	i	i	nt	nt	i
NCC1OC(O[C@@H]2[C@H](O)[C@@H](OC3C(O)C(N)CC(N)C3OC3OC(CO)C(O)C(O)C3N)O[C@@H]2CO)C(N)C(O)C1O (some centres not stated)	i	nt	i	nt	nt	i
COc1cc(CNC(=O)CCCC/C=C\C(C)C)ccc1O	3.5µM	i	i	nt	nt	i
COC(=O)C1C2c3ccccc3OC1(C)N=c1s/c(=C/c3cnn(C)c3)c(=O)n12 (configuration not stated)	i	i	i	i	i	i
CC(=O)C1C2c3ccccc3OC1(C)N=c1s/c(=C/c3cn(C)nc3C)c(=O)n12 (configuration not stated)	10µM	i	i	?	i	28.2µM
Cc1ccc2c(c1)C1(CCN(CCc3nc(-c4ccccc4)oc3C)CC1)OC(=O)N2	nt	nt	i	nt	nt	nt
CC(=O)Cc1c[nH]c2ccccc12	nt	i[10 µM]	i	nt	i[9.22 µM]	nt
NC(=O)c1ccc(N=Cc2c(O)n(Cc3ccco3)c(=O)[nH]c2=O)cc1	nt	i[10 µM]	i	nt	i[9.22 µM]	nt
C#CCN1CC(=O)N(COC(=O)[C@@H]2[C@@H](C=C(C)C)C2(C)C)C1=O	nt	i	nt	nt	i	nt
O=c1[nH]c(=O)n(Cc2ccc(F)cc2)c(O)c1C=NCc1cccnc1	i	i	i	?	i	16µM
Cc1sc(-n2c(C)cc(C=C3C(=O)NC(=O)NC3=O)c2C)c(C#N)c1C	0.63µM	i[1.9 µM]	i	i	i	i
c1ccc2cc(C3N4CCCN34)ccc2c1 (configuration not stated)	i	4µM	i	nt	i	nt
CCN(CC)CCCN=Cc1c(O)n(Cc2ccc(F)cc2)c(=O)[nH]c1=O	i	i	i	i	i	i
CC(C)(C)[C@@]1(O)C[C@@H]2OC(=O)C[C@@]23C(=O)O[C@H]2OC(=O)[C@@H](O)[C@]231	nt	i	nt	nt	nt	nt
SMILES	ALDH1A1 block	HTT ATP protect	CBFb RUNX1 block	PNC assembly inh	HTT aggregate	HPGD inh
Cc1nn(CCC#N)c2c1P(=S)(N1CCCC1)OC(c1ccc(F)cc1)=N2 (configuration not stated)	7.1µM	i[10 µM]	i	i	i	20µM
O=C(O)C[C@H]1NCc2cc3ccccc3nc21	i[13.5 µM]	i[10 µM]	nt	nt	nt	i
c1c[nH]cn1	?	?	i	nt	nt	i
CCCC/C(=N\O)c1c[nH]c2ccccc12	i	i	i	-80.9	i	i
CCc1ccc(C(=O)NN(C(=O)c2cc(C)cc(C)c2)C(C)(C)C)cc1	i	i	i	nt	nt	i
CN(C)CCC=C1c2ccccc2CCc2ccccc21	17.8µM!	?	i	i	i	i
